Records with an inconclusive call do not appear. Calls of active or inactive are those of the source. Unless noted, calls follow the shape of the full dose curve.
How the values were obtained:
[1] = target: Bile acid receptor (Homo sapiens) (UniProt Q96RI1); assay: qHTS assay for small molecule antagonists of farnesoid X receptor signaling (AID 588526); also: % is scaled to controls: 0 for no effect and ±100 for the full control effect
Summary of the method: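 Beta-lactamase reporter antagonist mode: HEK293T FXR-UAS-bla cells, titrated compound, CDCA stimulation, 16 h 37 C, CCF4 dye 2 h RT. Data normalized to CDCA 50 uM and DMSO; Hill-fit IC50.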

[2] = target: Bile acid receptor (Homo sapiens) (UniProt Q96RI1); assay: qHTS assay for small molecule agonists of farnesoid X receptor signaling (AID 588527); settings: HEK293T FXR-UAS-bla, beta-lactamase ratio, 16 h; activation: stronger effect = higher value;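 also: series mostly up to about 77 µM; 0% = vehicle basal and 100% = reference agonist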
Summary of the method: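 FXR-UAS-bla HEK293T cells (10% dialyzed FBS) preincubated 5-7 h at 37 C, then compounds at up to 92 uM for 16 h at 37 C. CCF4 beta-lactamase read-out after 2 h RT. Normalized to chenodeoxycholic acid (100 uM) and DMSO; Hill fit gave EC50 and efficacy.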

[3] = target: Peroxisome proliferator-activated receptor delta (Homo sapiens) (UniProt Q03181); assay: qHTS assay for small molecule agonists of peroxisome proliferator-activated receptor delta signaling (AID 588534);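 also: 0% = DMSO basal wells and 100% = positive control agonist at 10 µM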
Peroxisome proliferator-activated receptor delta (Homo sapiens), sequence (Q03181 whole entry, looked up): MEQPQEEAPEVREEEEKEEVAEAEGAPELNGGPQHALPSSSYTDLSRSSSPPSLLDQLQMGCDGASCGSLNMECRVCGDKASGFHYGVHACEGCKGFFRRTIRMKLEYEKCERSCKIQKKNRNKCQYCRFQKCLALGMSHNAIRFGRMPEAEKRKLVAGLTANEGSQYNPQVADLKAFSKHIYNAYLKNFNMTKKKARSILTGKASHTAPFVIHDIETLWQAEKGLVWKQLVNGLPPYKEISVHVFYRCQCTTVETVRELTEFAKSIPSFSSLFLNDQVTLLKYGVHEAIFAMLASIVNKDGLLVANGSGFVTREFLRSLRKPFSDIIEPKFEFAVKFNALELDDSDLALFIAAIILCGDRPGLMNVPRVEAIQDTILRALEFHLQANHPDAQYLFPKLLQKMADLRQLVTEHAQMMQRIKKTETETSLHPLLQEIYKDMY
Summary of the method: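 Agonist-mode qHTS; reporter cells, 5 hrs 37 C pre-incubation; compound titration, 18 hrs 37 C; CCF4 dye, 2 hrs RT; fluorescence read. EC50/efficacy via Hill fit.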

[4] = qHTS assay for small molecule antagonists of peroxisome proliferator-activated receptor delta signaling (AID 588535; active = well fitted inhibition curve with a large enough effect in the signal ratio, with a control signal flat, not every such curve was filed as active; the % refers to the signal ratio;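 as to max response: cells co-treated with a PPAR-delta agonist as stimulator during compound exposure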); settings: HEK293T PPARd-UAS-bla, beta-lactamase FRET ratio, 18 h; 460 nm channel
Summary of the method: (§1)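 Titrations were run on PPAR-delta-UAS-bla HEK293T cells in charcoal/dextran-stripped serum, incubated 18 h at 37 C. CCF4 fluorescence (460/530 nm) after 2 h RT; Hill equation yields IC50 and maximal response.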

[5] = target: Peroxisome proliferator-activated receptor delta (Homo sapiens) (UniProt Q03181); assay: as above
Summary of the method: as §1

[6] = target: Vitamin D3 receptor (Homo sapiens) (UniProt P11473); assay: qHTS assay for small molecule agonists of vitamin D receptor signaling (AID 588543);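 also: 0% = DMSO basal and 100% = reference agonist control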
Vitamin D3 receptor (Homo sapiens), sequence (P11473 whole entry, looked up): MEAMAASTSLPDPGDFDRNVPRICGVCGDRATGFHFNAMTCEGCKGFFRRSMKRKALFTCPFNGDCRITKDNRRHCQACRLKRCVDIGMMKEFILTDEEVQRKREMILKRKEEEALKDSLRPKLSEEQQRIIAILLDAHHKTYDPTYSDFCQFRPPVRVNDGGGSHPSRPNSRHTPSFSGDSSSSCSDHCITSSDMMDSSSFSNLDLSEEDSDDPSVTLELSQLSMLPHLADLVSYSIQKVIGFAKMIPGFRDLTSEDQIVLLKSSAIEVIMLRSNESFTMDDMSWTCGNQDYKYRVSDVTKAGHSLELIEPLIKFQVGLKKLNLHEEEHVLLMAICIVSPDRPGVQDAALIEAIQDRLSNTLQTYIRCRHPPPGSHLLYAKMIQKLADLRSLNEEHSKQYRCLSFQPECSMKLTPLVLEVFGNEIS
Summary of the method: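 qHTS in agonist mode: compound titrations stimulate a VDR-driven β-lactamase reporter in HEK293T cells over 16 h at 37 °C. Response normalized to 50 nM 1α,25-dihydroxyvitamin D3 = 100%, DMSO = 0%; Hill fitting gives EC50 and maximal response.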

[7] = qHTS assay for small molecule agonists of retinoid X receptor alpha signaling (AID 588544); settings: HEK293T RXRa-UAS-bla, beta-lactamase reporter, 18 h; 530 nm emission;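 as to activation: 0% = DMSO basal wells and 100% = reference agonist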
[8] = target: Retinoic acid receptor RXR-alpha (Homo sapiens) (UniProt P19793); assay: as above
Retinoic acid receptor RXR-alpha (Homo sapiens), sequence (P19793 whole entry, looked up): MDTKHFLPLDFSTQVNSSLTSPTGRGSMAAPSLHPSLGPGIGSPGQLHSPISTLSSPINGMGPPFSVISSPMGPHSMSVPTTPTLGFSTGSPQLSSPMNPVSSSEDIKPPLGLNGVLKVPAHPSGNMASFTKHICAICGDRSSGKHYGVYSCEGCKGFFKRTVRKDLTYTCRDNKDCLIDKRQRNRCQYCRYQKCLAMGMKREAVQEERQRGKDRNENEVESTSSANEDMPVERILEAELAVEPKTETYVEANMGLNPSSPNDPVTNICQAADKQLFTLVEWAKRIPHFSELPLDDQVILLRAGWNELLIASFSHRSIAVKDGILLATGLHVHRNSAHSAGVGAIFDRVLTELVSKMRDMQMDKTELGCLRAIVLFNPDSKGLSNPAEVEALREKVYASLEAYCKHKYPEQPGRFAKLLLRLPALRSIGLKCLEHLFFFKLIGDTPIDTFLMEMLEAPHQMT

[9] = target: Thyroid hormone receptor beta (Homo sapiens) (UniProt P10828); assay: qHTS assay for small molecule agonists of thyroid hormone receptor beta signaling (AID 588545)
Thyroid hormone receptor beta (Homo sapiens), sequence (P10828 whole entry, looked up): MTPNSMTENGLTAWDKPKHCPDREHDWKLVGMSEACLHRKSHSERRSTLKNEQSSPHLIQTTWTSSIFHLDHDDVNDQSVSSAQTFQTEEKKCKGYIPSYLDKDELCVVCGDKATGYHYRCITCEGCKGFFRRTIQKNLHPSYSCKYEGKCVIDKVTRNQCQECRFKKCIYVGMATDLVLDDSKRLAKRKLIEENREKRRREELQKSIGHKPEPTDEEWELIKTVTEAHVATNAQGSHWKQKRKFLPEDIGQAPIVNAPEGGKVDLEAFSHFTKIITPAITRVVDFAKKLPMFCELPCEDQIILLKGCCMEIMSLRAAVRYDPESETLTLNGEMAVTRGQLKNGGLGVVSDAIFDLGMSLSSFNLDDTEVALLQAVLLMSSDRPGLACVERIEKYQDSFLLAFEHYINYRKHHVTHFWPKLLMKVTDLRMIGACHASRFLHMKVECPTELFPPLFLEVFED
Summary of the method: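 Agonist activity was read as beta-lactamase CCF4 fluorescence (405 ex, 460/530 em), scaled between DMSO (0%) and 10 nM T3 (100%), then Hill-fitted for EC50 and efficacy. HEK 293 TR-UAS-bla cells in 2% charcoal/dextran FBS medium were exposed 18 h at 37 C.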

[10] = qHTS assay for small molecule antagonists of retinoid X receptor alpha signaling (AID 588546; active = well fitted inhibition curve with a large enough effect in the signal ratio, with a control signal flat, not every such curve was filed as active; the % refers to the signal ratio;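 also: cells stimulated with 9-cis-retinoic acid as agonist; % is scaled to controls: 0 for no effect and ±100 for the full control effect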); settings: HEK293T RXRa-UAS-bla, beta-lactamase ratio, antagonist mode; measured here: W530 green channel, cytotoxicity proxy
Summary of the method: (§2)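 Beta-lactamase reporter inhibition, read as CCF4 fluorescence ratio (ex 405, em 460/530 nm) after 2 h at RT. HEK293T UAS-bla cells, 2500/well, were stimulated with 9-cis-RA at 500 or 100 nM final alongside test compound for 18 h at 37 C.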

[11] = target: Thyroid hormone receptor beta (Homo sapiens) (UniProt P10828); assay: qHTS assay for small molecule antagonists of thyroid hormone receptor beta signaling (AID 588547; active = well fitted inhibition curve with a large enough effect in the signal ratio, with a control signal flat, not every such curve was filed as active; the % refers to the signal ratio;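 also: cells stimulated with 0.4 nM T3 agonist during compound exposure; series mostly up to about 77 µM; % is scaled to controls: 0 for no effect and ±100 for the full control effect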); settings: TR-UAS-bla HEK293, beta-lactamase ratio, antagonist mode, 18 h
Summary of the method: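 Inhibition of T3-driven (0.4nM final) beta-lactamase reporter activity was measured over 0.59 nM to 92 uM compound after 18 h at 37 C. The cells were GripTite HEK293 TR-UAS-bla in charcoal/dextran-stripped serum, with CCF4 ratio read-out and IC50 from Hill fits.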

[12] = qHTS assay for small molecule activators of the nuclear factor-kappa B (NF-kB) signaling pathway (AID 651749; active = well fitted activation curve with a large enough effect in the signal ratio; the % refers to the signal ratio; also: series mostly up to about 77 µM; % of control where 0% means no effect); settings: NF-kB-bla ME-180 cells, beta-lactamase FRET ratio, 16 h; activation: stronger effect = higher value
Summary of the method: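 Activation measured after 16 hr compound treatment at 37C, 5% CO2, of 2,000 ME-180 cells/well stably expressing an NF-kB response element–driven beta-lactamase reporter, via FRET-disruption fluorescence.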

[13] = qHTS assay for environmental chemicals that activate the Aryl hydrocarbon Receptor (AhR) signaling pathway (AID 651777; active = well fitted curve in the direction sought with a large enough effect; an effect the other way counts as inactive or inconclusive; also: % of control where 0% means no effect; nearly all actives have a fitted effect of over 15% in size); settings: 1A2-DRE human hepatoma cells, luciferase, 24 h; activation: stronger effect = higher value
Summary of the method: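 1A2-DRE human hepatoma reporter line; 1,200 cells/well; cmpd or DMSO 24 h, 37 C/5% CO2; One-Glo 30 min RT; luciferase lum.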

[14] = target: Peroxisome proliferator-activated receptor alpha (Homo sapiens) (UniProt Q07869); assay: qHTS assay for small molecule agonists of the peroxisome proliferator-activated receptor alpha (PPARalpha) signaling pathway (AID 651778; active = well fitted curve in the direction sought with a large enough effect; an effect the other way counts as inactive or inconclusive; also: % of control where 0% means no effect); settings: PathHunter PPARalpha complementation, chemiluminescence, 6 h; max response: stronger effect = higher value
Peroxisome proliferator-activated receptor alpha (Homo sapiens), sequence (Q07869 whole entry, looked up): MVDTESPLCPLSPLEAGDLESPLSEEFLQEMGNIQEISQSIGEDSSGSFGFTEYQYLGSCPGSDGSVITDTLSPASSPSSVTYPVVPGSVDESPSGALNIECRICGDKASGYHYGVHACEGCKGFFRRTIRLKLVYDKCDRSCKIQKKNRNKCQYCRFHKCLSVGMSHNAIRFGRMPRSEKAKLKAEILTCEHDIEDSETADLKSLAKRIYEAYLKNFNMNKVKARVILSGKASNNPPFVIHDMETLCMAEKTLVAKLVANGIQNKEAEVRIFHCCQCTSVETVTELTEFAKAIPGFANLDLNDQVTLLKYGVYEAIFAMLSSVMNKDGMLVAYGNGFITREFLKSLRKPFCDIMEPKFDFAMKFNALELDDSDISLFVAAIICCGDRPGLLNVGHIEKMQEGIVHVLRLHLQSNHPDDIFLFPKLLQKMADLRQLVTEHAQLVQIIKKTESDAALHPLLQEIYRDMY
Summary of the method: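 Chemiluminescence from complemented enzyme reported PPARalpha activation in cells after 6 hr of compound treatment at 37 C. The detection reagent was incubated for 60 min at room temperature, and compounds were scored as agonists.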

[15] = qHTS assay for small molecule agonists of the antioxidant response element (ARE) signaling pathway measured by Nrf2-dependant transcriptional activity (AID 720636; active = well fitted curve in the direction sought with a large enough effect in the repeat runs; an effect the other way counts as inactive or inconclusive;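 also: HepG2 cells with an ARE-driven luciferase reporter; % of control where 0% means no effect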)
Summary of the method: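 Cells: ARE-luc HepG2 with Nrf2-responsive luciferase. Medium contained 1% dialyzed FBS. Compound exposure lasted 16 hr at 37 C and 5% CO2, followed by ONE-Glo luciferase detection.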

[16] = qHTS assay for small molecule agonists of the antioxidant response element (ARE) signaling pathway measured by Nrf2-dependant transcriptional activity - cell viability counter screen (AID 720653; active = well fitted curve in the direction sought with a large enough effect in the repeat runs; an effect the other way counts as inactive or inconclusive; also: % is scaled to controls: 0 for no effect and ±100 for the full control effect); settings: ARE-bla HepG2 viability, CellTiter-Glo ATP luminescence, 16 h; max response: stronger effect = lower value
Summary of the method: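 Cytotoxicity counter screen: intracellular ATP quantified by CellTiter-Glo luminescence in the same ARE-bla HepG2 plates, after 16 h compound exposure and a 2 h beta-lactamase substrate step.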

[17] = qHTS assay for cell viability of HEK293 cells (AID 743288; active = well fitted curve in the direction sought with a large enough effect; an effect the other way counts as inactive or inconclusive; also: % is scaled to controls: 0 for no effect and ±100 for the full control effect; nearly all actives have a fitted effect of over 50% in size); settings: ATP luminescence (CellTiter-Glo), 18 h; max response: stronger effect = lower value
Summary of the method: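 Quantitative high-throughput screen: compounds were pinned onto parental HEK293 cells (2,000 per well) after a minimum 5 h settling at 37 C, incubated 18 h at 37 C, and intracellular ATP measured by luciferase luminescence.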

[18] = qHTS assay for cell viability of the p53RE-bla HCT-116 cell line (AID 743292; active = well fitted curve in the direction sought with a large enough effect; an effect the other way counts as inactive or inconclusive; also: % is scaled to controls: 0 for no effect and ±100 for the full control effect; nearly all actives have a fitted effect of over 55% in size)
Summary of the method: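 HCT-116 p53RE-bla cells seeded 4,000/well; 5 h at 37 C; compound (DMSO) added; 16 h at 37 C; CellTiter-Glo added, 30 min RT; luminescence read.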

[19] = target: Glucocorticoid receptor (Homo sapiens) (UniProt P04150); assay: qHTS assay for small molecule agonists of glucocorticoid receptor signaling (AID 588532; active = well fitted curve in the direction sought with a large enough effect in the signal ratio, with a control signal flat; the % refers to the signal ratio;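 also: 100% = dexamethasone at 0.1 µM and 0% = DMSO only wells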); settings: HeLa MMTV-bla, beta-lactamase ratio, agonist, 18 h; activation: stronger effect = higher value, percent of dexamethasone control, DMSO zero
Glucocorticoid receptor (Homo sapiens), sequence (P04150 whole entry, looked up): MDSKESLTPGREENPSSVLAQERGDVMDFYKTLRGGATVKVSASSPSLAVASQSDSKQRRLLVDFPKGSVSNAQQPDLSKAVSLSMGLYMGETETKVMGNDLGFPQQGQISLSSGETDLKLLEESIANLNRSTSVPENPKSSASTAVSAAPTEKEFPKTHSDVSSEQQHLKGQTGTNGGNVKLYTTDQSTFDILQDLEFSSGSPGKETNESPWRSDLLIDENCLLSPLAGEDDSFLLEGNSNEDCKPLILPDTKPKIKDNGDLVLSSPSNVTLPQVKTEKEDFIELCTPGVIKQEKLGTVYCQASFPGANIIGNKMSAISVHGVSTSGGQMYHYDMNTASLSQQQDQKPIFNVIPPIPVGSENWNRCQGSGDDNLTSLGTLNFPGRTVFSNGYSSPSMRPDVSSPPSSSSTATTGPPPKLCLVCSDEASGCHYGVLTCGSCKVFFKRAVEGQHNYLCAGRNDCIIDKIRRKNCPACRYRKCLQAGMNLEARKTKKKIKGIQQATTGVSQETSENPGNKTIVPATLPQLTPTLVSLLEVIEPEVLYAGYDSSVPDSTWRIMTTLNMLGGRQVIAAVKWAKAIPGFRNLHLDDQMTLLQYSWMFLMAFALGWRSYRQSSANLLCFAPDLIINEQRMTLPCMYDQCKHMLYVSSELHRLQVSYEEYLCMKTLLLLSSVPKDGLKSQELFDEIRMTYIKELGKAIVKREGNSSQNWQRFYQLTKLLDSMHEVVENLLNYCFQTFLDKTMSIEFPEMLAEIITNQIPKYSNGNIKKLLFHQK
Summary of the method: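 Quantitative HTS using CellSensor MMTV-bla HeLa cells in charcoal/dextran-treated serum; compounds tested up to 92 uM. After 18 h at 37 C, CCF4 dye reported reporter induction.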

[20] = target: Retinoic acid receptor RXR-alpha (Homo sapiens) (UniProt P19793); assay: qHTS assay for small molecule antagonists of retinoid X receptor alpha signaling (AID 588546); settings: HEK293T RXRa-UAS-bla, beta-lactamase ratio, antagonist mode;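 also: cells stimulated with 9-cis-retinoic acid as agonist; % is scaled to controls: 0 for no effect and ±100 for the full control effect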
Summary of the method: as §2

Bile acid receptor (Homo sapiens), sequence (Q96RI1 whole entry, looked up): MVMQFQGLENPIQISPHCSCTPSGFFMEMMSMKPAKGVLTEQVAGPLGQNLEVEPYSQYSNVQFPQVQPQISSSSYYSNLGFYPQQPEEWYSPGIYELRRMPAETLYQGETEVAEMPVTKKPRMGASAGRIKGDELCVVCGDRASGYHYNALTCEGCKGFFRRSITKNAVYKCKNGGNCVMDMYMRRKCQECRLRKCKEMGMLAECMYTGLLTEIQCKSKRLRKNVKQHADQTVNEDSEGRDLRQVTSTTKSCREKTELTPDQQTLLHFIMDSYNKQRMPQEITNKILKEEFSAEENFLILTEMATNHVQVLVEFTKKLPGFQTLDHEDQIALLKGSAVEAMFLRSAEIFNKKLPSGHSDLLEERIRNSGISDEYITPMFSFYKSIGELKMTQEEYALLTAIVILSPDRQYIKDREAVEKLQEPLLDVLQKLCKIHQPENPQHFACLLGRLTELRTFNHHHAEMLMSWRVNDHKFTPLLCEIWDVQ

SMILES | Potency [1] | activation [2] | outcome [3] | max response [4] [%] | Potency [5] | outcome [6] | max response [7] [%] | Potency [8] | Potency [9] | max response [10] [%] | activity change % (negative = inhibition) [11] | activation [12] | activation [13] | max response [14] | Potency [15] | max response [16] | max response [17] | Potency [18] | activation [19] | max response [20]
Nc1nc(N)nc(N)n1 | inactive | 0.442% (inactive) | inactive | 16 | inactive | inactive | -6.58 | inactive | inactive | -0.207 | -6.25% (inactive) | -1.8% (inactive) | -1.1% (inactive) | -3.29% (inactive) | inactive | -2.99% (inactive) | -12% (inactive) | inactive | – | –
COc1nn(C(=O)NS(=O)(=O)c2ccccc2OC(F)(F)F)c(=O)n1C | inactive | 1.22% (inactive) | inactive | – | – | inactive | -2.96 | inactive | inactive | -2.65 | 8.96% (inactive) | -2.5% (inactive) | 1.39% (inactive) | -1.08% (inactive) | inactive | 3.81% (inactive) | -3.61% (inactive) | inactive | -3.65% (inactive) | -13.4% (inactive)
Cc1cc(C2CC2)nc(Nc2ccccc2)n1 | inactive | -4.1% (inactive) | inactive | 1.7 | inactive | inactive | 7.71 | inactive | inactive | -2.59 | -20% (inactive) | – | – | 5.58% (inactive) | – | 0.0652% (inactive) | – | inactive | – | -23.3% (inactive)
CCOc1cc(C(C)(C)C)ccc1C1COC(c2c(F)cccc2F)=N1 (stereo not drawn) | – | – | inactive | -21.7 | inactive | inactive | – | – | inactive | – | -28.7% (inactive) | 3.07% (inactive) | 6.58% (inactive) | 6.72% (inactive) | – | -8.55% (inactive) | -20% (inactive) | – | – | –
COC(C)(C)CCC[C@H](C)C/C=C/C(C)=C/C(=O)OC(C)C | – | – | – | – | – | – | 10.5 | inactive | inactive | -16.5 | -10.3% (inactive) | 0.706% (inactive) | -0.0877% (inactive) | 0.0369% (inactive) | inactive | -6.46% (inactive) | – | inactive | – | 6.26% (inactive)
CCNc1nc(NC(C)C)nc(OC)n1 | inactive | -2.29% (inactive) | inactive | 24.4 | inactive | inactive | -5.81 | inactive | inactive | -8.69 | – | -1.42% (inactive) | 0.686% (inactive) | -1.03% (inactive) | inactive | 6.46% (inactive) | 0.985% (inactive) | inactive | -1.69% (inactive) | 2.56% (inactive)
